Bioassay records (PubChem)
POLI inh: DNA polymerase iota (human) inhibition. Potency, µM (series often up to 115 µM), most hits filed as inhibitors. 390,000 tested, 1% active. Q9UNA4. Pol iota fluorescent replication assay, 10 min
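Pol iota at 10 nM preincubated 15 min with compounds at room temperature; reaction started with fluorescent substrate, 50 nM final. Fluorescence read kinetically at 0 and 10 min; buffer-only wells as negative control.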
Pol eta inh: DNA polymerase eta (human) inhibition; Q9Y253; AID 588591; recombinant Pol eta, fluorescent DNA replication assay; 390,000 tested, 1.2% active; Potency, µM (titrated, usually from 114 µM), most hits filed as inhibitors
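Fluorescent replication assay: 50 nM final substrate added after a 15 min room-temperature compound preincubation with 10 nM enzyme. Signal taken at 0 min and again at 10 min.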
PI5P4Ka inh: inhibitors of human PI5P4K alpha; max response, %; PI5P4Kalpha enzyme, ADP-Glo luminescence, 60 min; active compounds read low; 330,000 tested, 1.2% active; active = max response of -50% or lower; inconclusive = between -30% and -50%; inactive = -30% or higher; note: value at the top dose of about 77 µM
Target sequence (P48426 whole entry, looked up): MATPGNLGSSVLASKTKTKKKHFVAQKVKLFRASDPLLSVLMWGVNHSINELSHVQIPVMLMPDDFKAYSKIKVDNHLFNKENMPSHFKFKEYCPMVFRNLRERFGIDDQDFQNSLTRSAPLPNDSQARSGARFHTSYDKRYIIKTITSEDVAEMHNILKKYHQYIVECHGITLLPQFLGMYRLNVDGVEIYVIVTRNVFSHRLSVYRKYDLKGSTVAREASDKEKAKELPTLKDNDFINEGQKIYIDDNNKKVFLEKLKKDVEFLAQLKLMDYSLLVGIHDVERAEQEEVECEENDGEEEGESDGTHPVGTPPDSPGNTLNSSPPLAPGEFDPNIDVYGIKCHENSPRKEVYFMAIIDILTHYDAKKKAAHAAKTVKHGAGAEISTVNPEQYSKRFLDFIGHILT
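Human PI5P4Kalpha with substrate in 0.038 M HEPES pH 7.4, 0.28 mM EGTA, 0.1% CHAPS, 5% DMSO; reaction started with 5 microM ATP (final), 60 min at room temperature. ADP formed read by ADP-Glo luminescence.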
Pol kappa inh: inhibitors of human DNA polymerase kappa | Q9UBT6 | purified Pol kappa, fluorescent DNA synthesis assay, 10 min | Potency, µM (doses to about 107 µM), most hits filed as inhibitors | 400,000 tested, 0.53% active
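Here, compound and 10 nM enzyme are combined for 15 min at room temperature; adding 50 nM substrate (final) starts DNA synthesis, tracked by fluorescence at 0 and 10 min against buffer-only wells.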
WRN inhibitor: blocks human WRN helicase; AID 651768; WRN helicase unwinding, fluorescent forked duplex, kinetic; Potency, µM (highest dose often 114 µM), actives largely listed as inhibitors; 360,000 tested, 0.46% active; Q14191; note: nearly all actives have a fitted effect of over 55% in size
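Primary qHTS, 1536-well format. 20 nM WRN + compound, 15 min RT; start with 100 nM forked fluorophore/quencher duplex, 2 mM ATP (final); kinetic read ex 525/em 598 nm.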
POLB inh: DNA polymerase beta (human) inhibition; P06746; Pol beta primer extension/strand displacement, fluorescence kinetic; Potency, µM (series often up to 114 µM), hits mostly inhibitors; 340,000 tested, 1.3% active
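Human Pol beta at 10 nM; strand-displacement substrate 50 nM final. Compound exposure 15 min at room temperature before start, reaction 10 min at room temperature.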
Numbers stand for hits; . = inactive; ? = inconclusive; / = no result shown; ! = not active in a repeat; [ ] = remark or other dose. Shown are actives, neighbours in structure and some others; about 2.8% of the full set was active somewhere. Unless noted, calls come from the whole dose curve; as a rule, active = well fitted curve in the direction sought with a large enough effect; inconclusive = small, poorly fitted or top-dose-only effect, or another doubt; inactive = no such curve, though single readings can be large; an effect the other way counts as inactive or inconclusive.

SMILES	POLI inh	Pol eta inh	PI5P4Ka inh	Pol kappa inh	WRN inhibitor	POLB inh
COc1ccc(-c2cnc3c(NC(C)=O)cc(-c4cccc(C(=O)NCCO)c4)cn23)cc1OC	/	/	.	/	.	/
O=C1/C(=C\c2ccco2)SC(=S)N1c1ccccc1	?	?	.	.	.	28µM
N#Cc1c(-c2cccs2)nc(SCc2ccc(Cl)cc2)[nH]c1=O	?	89.1µM	.	.	?	56.2µM
O=C1C=C(O)c2cccc3cccc1c23	.	.	.	.	.	.
COc1cccc(-n2nnnc2SCC(=O)Nc2ccc3c(c2)OCCO3)c1	?	?	.	.	.	?
CSCCC(C(=O)OCC(=O)c1ccc(C)c(C)c1)N1C(=O)c2ccccc2C1=O (stereo unspecified)	.	.	.	.	?	.
Cc1ccc2c(c1)C/C(=C/c1ccc(N(C)C)cc1)C2=O	.	/	/	.	/	/
COc1ccc(CCNC(=O)CNCC2CCCCC2)cc1OC	.	.	.	.	.	.
Cn1cnnc1SCC(=O)Nc1nc(-c2ccccc2)cs1	.	.	.	.	.	16µM
Cc1[nH][nH]c(=O)c1C(c1c(C)[nH][nH]c1=O)c1cn(C)c2ccccc12	2.51µM	.	.	.	.	.
O=C(O)/C(=C\c1ccc(Cl)cc1)c1ccc(S(=O)(=O)N2CCCC2)s1	.	?	.	?	.	/
Oc1cccc(CN2CCOCC2)c1O	20µM	.	.	28.2µM	?	/
O=C(CSc1ncnc2sc3c(c12)CCC3)Nc1ccccc1C(=O)O	?	?	-83.7	.	?	.
CCn1c2ccccc2c2cnc(N=CN(C)C)c(C#N)c21	.	.	.	.	.	.
Cc1cc(SCC(=O)NC(=O)NCc2ccco2)nc2c(C)cccc12	?	.	/	.	.	15.8µM
COc1cc(C(=O)N=c2sccn2C)c([N+](=O)[O-])cc1OC	.	.	.	.	.	.
Cc1ccc2c(=O)cc(CSc3ncn[nH]3)[nH]c2c1C	.	.	/	.	/	?
Cc1ccc(N=Nc2c(N)nn3c(C)cc(C)nc23)cc1	.	.	.	.	.	.
CCOC(=O)c1ccc(NC(=O)C(Cc2ccccc2)NS(=O)(=O)c2ccc(Br)s2)cc1 (stereo unspecified)	.	.	/	.	/	.
CCC/C=C1/CCCOC(C(=O)NCc2ccccn2)(C(F)(F)F)C1 (stereo unspecified)	89µM!	.	.	.	.	/
COC(=O)c1ccc(NCc2c(O)ccc(O)c2Br)cc1Cl	.	.	.	.	50.1µM	/
CSCCC(C(=O)OC1CCOC1=O)N1C(=O)c2ccccc2C1=O (stereo unspecified)	?	35.5µM	.	?	?	.
Cc1nc(NC(=O)/C=C/c2ccco2)sc1C	?	?	?	.	.	?
O=C(O/N=C1/CCSc2ccccc21)c1ccc(F)cc1	.	.	/	.	.	.
O=C(O)c1cc([N+](=O)[O-])cc2c1nnn2O	?	.	-67.4	.	.	.
SMILES	POLI inh	Pol eta inh	PI5P4Ka inh	Pol kappa inh	WRN inhibitor	POLB inh
COC(=O)C1=C(C)N(C2CCCCC2)C(=O)/C1=C\c1cccs1	.	.	.	.	.	.
CSc1nc(C)cc(Oc2ccccc2)n1	.	.	.	.	.	.
Cc1ccc(S(=O)(=O)Cc2ccc(C(=O)N3CCN(Cc4ccccc4)CC3)o2)cc1	/	/	/	/	/	25.1µM
CC1(C)Cc2c(C#N)c(N3CCN(C(=O)c4ccccc4)CC3)nc(-c3ccco3)c2CS1	?	32µM	?	.	?	28µM
CCN(CC)S(=O)(=O)c1ccc(N=NC2=C(O)CCCC2=O)cc1	.	.	.	.	.	.
CNCc1ccccc1Sc1cc(O)ccc1O	?	.	?	.	32µM	.
O=c1[nH]c(Nc2ccc(F)cc2)cc2ccccc12	7.1µM	22µM	/	.	.	.
O=S(=O)(Nc1ccccc1N1CCCC1)c1ccccc1C(F)(F)F	/	.	.	/	.	/
Cc1ccccc1CSCC(=O)NC(=O)NCc1ccco1	31.6µM	?	/	?	?	11.2µM
COc1ccc(NC(=O)c2ccco2)cc1NC(=O)COc1ccc(Cl)cc1C	.	79.4µM	/	.	/	?
COc1ccc(O)c(/C=N/NC(=S)Nc2cccc(S(=O)(=O)N(C)C)c2)c1	.	.	-55.6	.	.	.
COc1ccc(OC)c(NC(=O)c2c(NCc3ccc(C)o3)sc3c2CCCCC3)c1	28µM	.	/	.	/	.
O=C1NC(=O)C(c2ccccc2[N+](=O)[O-])=C1Nc1ccc(O)c(Cl)c1	28µM!	?	?	11µM!	.	11µM
CCN(CC)CCCNc1nc(-c2ccccc2)nc2ccccc12	.	.	/	.	.	?
CCC(C)n1c(=N)c(C(=O)NCc2ccccc2)cc2c(=O)n3cc(C)ccc3nc21 (stereo unspecified)	.	.	/	.	/	.
OC(Cc1ccc2ccccc2n1)c1c(Cl)cccc1Cl (stereo unspecified)	.	/	/	.	/	/
N/C(=N\OC(=O)c1ccc(Cl)cc1Cl)c1ccccn1	.	.	.	.	.	.
Cc1ccc(-c2nn3c(C)nnc3s2)cc1NC(=O)c1ccc(Br)o1	.	.	.	.	.	.
Cc1ccc(N2C(=O)N3[C@H](c4ccc(F)cc4)[C@@H]4C(=O)N(C5CCCCC5)C(=O)[C@@H]4[C@]3(C)C2=O)cc1	.	.	-65	.	.	?
CC(C)(C)c1c(Cl)c(O)c(-c2ccccc2)c(=O)n1-c1ccccc1	1.12µM	.	.	.	50.1µM	.
O=C(C=P(c1ccccc1)(c1ccccc1)c1ccccc1)c1ccccc1-c1ccccc1C(=O)C=P(c1ccccc1)(c1ccccc1)c1ccccc1	.	?	-65	.	?	/
O=c1ccc(C(F)(F)F)cn1Cc1cc(=O)n2cc(Br)ccc2n1	?	.	?	?	.	12.6µM
Cn1cccc1C(=O)N1CCC2(CCN(C(=O)Nc3ccccc3)CC2)CC1	/	/	/	.	/	/
